# Records with an inconclusive call do not appear. Calls of active or inactive are those of the source. Rule for the calls: active = hit-call score of the fitted dose curve at least 0.9, where 1 is the maximum; inconclusive = response in the unintended direction; inactive = score below 0.9.
# Test system: frog Peroxisome Proliferator-activated Receptor-alpha (PPARa), gene 398843
# Test: ATG_frPPARa_EcoTox2: Attagene TRANS-FACTORIAL EcoTox-2 HepG2 Assay for frog Peroxisome Proliferator-activated Receptor-alpha (PPARa)
# Description: ATG_EcoTox2 is a cell-based, multiplexed assay created by modifying the existing Attagene TRANS-FACTORIAL system to include a panel of nuclear receptors from some or all the following species: human (Homo sapiens), african clawed frog (Xenopus laevis), rainbow trout (Oncorhynchus mykiss), japanese medaka (Oryzias latipes), and zebrafish (Danio rerio). The ECOTOX2-FACTORIAL format uses HepG2, a human liver cell line, with measurements taken at 24 hours after chemical dosing in a 24-well plate. ATG_frPPARa_EcoTox2 is one of 29 assay components calculated in the ATG_EcoTox2 assay. It is designed to make measurements of mRNA induction, a form of inducible reporter, as detected with fluorescence intensity signals by Reverse transcription polymerase chain reaction (RT-PCR) and Capillary electrophoresis technology.The assay endpoint ATG_frPPARa_EcoTox2 was analyzed in the positive analysis fitting direction relative to DMSO as the negative control and baseline of activity. Using a type of inducible reporter, measures of mRNA for gain-of-signal activity can be used to understand the reporter gene at the transcription factor-level as they relate to the gene PPARa. Furthermore, this assay endpoint can be referred to as a primary readout, because this assay has produced multiple assay endpoints where this one serves a reporter gene function. To generalize the intended target to other relatable targets, this assay endpoint is annotated to the nuclear receptor intended target family, where the subfamily is non-steroidal.
# Human liver HepG2 cells are transiently transfected with multiple reporter transcription units (MRTUs) in 6-well plates using FuGene 6 reagent (Roche; 3 ml FuGene/1 mg DNA). The MRTU constructs are regulated by a cis-regulating element (promoter). Each RTU expresses a GAL4-UAS that regulates the transcription of a nearby target reporter gene sequence. A major difference between the CIS and TRANS system is that in CIS activities of endogenous TFs are measured, whereas the TRANS assay evaluates changes in activities of exogenous, chimeric NR-Gal4 proteins. […] At the end of 24 hour incubation, total RNA was isolated using TriZol reagent (Invitrogen). The isolated RNA is then reverse-transcribed using oligo(dT) primer and Mo-MLV reverse transcriptase (Invitrogen) with DNAse I (Ambion) treatment for 30 min. The one-tenth of the produced cDNA was amplified by PCR using Taq DNA polymerase (Invitrogen) and two reporter sequence-specific primers. […] The fragments were purified using Qiaquick PCR columns (Qiagen), analyzed on an ABI 3130xL genetic analyzer (Applied Biosystems) with peak positions identified by using a set of X-rhodamine (ROX)-labeled MapMarker1000 molecular weight standards (BioVentures). […]
SMILES,AC50,outcome
O=C(O)C(F)(F)C(F)(F)C(F)(F)C(F)(F)C(F)(F)C(F)(F)C(F)(F)F,75 µM (active),–
[Cl][Sn]([c]1ccccc1)([c]1ccccc1)[c]1ccccc1,–,inactive
O=P(Oc1ccccc1)(Oc1ccccc1)Oc1ccccc1,–,inactive
O=S(=O)(O)C(F)(F)C(F)(F)C(F)(F)C(F)(F)C(F)(F)C(F)(F)F,–,inactive
